L major viab – reduces viability of Leishmania major promastigotes; resazurin fluorescence viability; 9% of 200,000 active; inhibition, % at 10 µM; AID 1063; in the data active means inhibition above about 50%;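 further: promastigotes grown with compound for 44 hours at 28 °C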
Insulin prom inh – TRM-6 insulin promoter activity inhibition. TRM-6 cells (human fetal islet line), insulin promoter-eGFP reporter, imaging; reporter expression induced with tamoxifen. inhibition, % at 2 µM. 0.9% of 130,000 active;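 active means inhibition above the mean plus 3 SD, with well images judged a real hit on visual review, cut at about 60% in these data, passing the limit was not always enough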
HCT116 bCat-KO – beta-catenin-lacking colon tumor cell growth suppression; HCT116 beta-catenin knockout viability, CellTiter-Glo, 60 h; active compounds read low; viability, % at 10 µM; 1.5% of 140,000 active; AID 818;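 active means viability at or under a set limit, the compound median less 4 SD, cut at about 6% in these data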;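 further: 0% = Hyamine 1622 control at 20 µM and 100% = untreated cell control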
PTEN del growth – growth suppressors of cells with PTEN tumor suppressor deletion. HCT116 PTEN-null viability, CellTiter-Glo, 60 h; active compounds read low. viability, % at 10 µM. 1.2% of 140,000 active. AID 827;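 active means viability at or below a set limit, 4 SD under the median of all tested compounds, cut at about 3.7% in these data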;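 further: PTEN knockout HCT116 line with beta catenin targeted HCT116 as companion control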
Insulin prom up – MIN6 insulin promoter up-regulation. MIN6 insulin promoter-GFP reporter, high-content imaging; active compounds read high. z-score at 5 µM. 0.3% of 190,000 active. AID 1625;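 active means z-score above 3 at 5 µM with at least 500 cells counted in the well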
Autophagy mod – alters autophagy in cells. calls only at 10 µM (by protocol). MEF GFP-LC3 puncta imaging; test concentration mostly 10 µM. 0.98% of 190,000 active;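 active means percentage of spot-positive cells more than 3 SD above its plate mean, without a fluorescence outlier flag or 80% toxicity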;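 further: spot-positive cell cutoff set from DMSO-treated cells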
* = called active by the depositor; ! = not active in a repeat. A selection: hits, their analogues and other compounds. The true share with any hit is near 9.6%.

`O=C(Oc1cccnc1)c1ccc([N+](=O)[O-])cc1` gave L major viab -8.8, Insulin prom inh -16.7, HCT116 bCat-KO 97.0, PTEN del growth 104.7, Insulin prom up 0.34 and Autophagy mod inactive.
Cc1ccccc1Cn1cnc2c(cnn2C(C)(C)C)c1=O was read as L major viab 59.0*, Insulin prom inh -33.3, HCT116 bCat-KO 75.2, PTEN del growth 74.4, Insulin prom up -0.2 and Autophagy mod inactive.
For Cc1cc(N2C(=O)C(=O)/C(=C(/O)c3ccc(F)cc3)C2c2ccc(Cl)cc2)no1 (centres undefined) the results were L major viab -7.3, Insulin prom inh -18.5, HCT116 bCat-KO 89.9, PTEN del growth 85.7, Insulin prom up -1.49 and Autophagy mod inactive.
Screening S=C(NCCc1ccccc1)N1CCc2ccccc2C1 returned L major viab 77.8*, Insulin prom inh -50.0, Insulin prom up -0.05 and Autophagy mod inactive.
Screening Oc1ccc2cc(Br)ccc2c1CN1CCCC1 returned L major viab 0.2, Insulin prom inh -40.0, Insulin prom up -0.43 and Autophagy mod inactive.
For NC(=O)c1ccccc1NC(=O)Nc1cccc(Cl)c1Cl the results were L major viab 64.8*, Insulin prom inh -6.5, HCT116 bCat-KO 83.8, PTEN del growth 77.3, Insulin prom up 0.12 and Autophagy mod inactive.
For COc1ccc2c(C=Nc3c(C)n(C)n(-c4ccccc4)c3=O)c(O)n(Cc3ccco3)c(=O)c2c1 the results were L major viab 75.6*!, Insulin prom inh 64.3, HCT116 bCat-KO 93.4, PTEN del growth 84.3, Insulin prom up -1.67 and Autophagy mod inactive.
For O=C(N/N=C/c1ccc([N+](=O)[O-])o1)c1cn(-c2ccccc2)nc1-c1ccccc1 the results were L major viab 96.5*, Insulin prom inh -80.0, HCT116 bCat-KO 12.3, PTEN del growth 8.1, Insulin prom up -0.61 and Autophagy mod inactive.
`O=C(Cn1nnc2ccccc21)Nc1ccc([N+](=O)[O-])cc1` gave Insulin prom up -0.41.
`CC1(C)CC(NNCCC#N)=CC(=[N+]2CCCC2)C1` gave L major viab 0.0, Insulin prom up 0.68 and Autophagy mod inactive.
For COc1ccc(C[C@H]2CN3C(=NC[C@@H]3C(C)C)N2C[C@H](C)NC(=O)c2ccc(C)c(Br)c2)cc1 the results were L major viab 67.7*, Insulin prom up -0.76 and Autophagy mod inactive.
Screening O=C(C[n+]1cc(-c2ccc(Cl)cc2)n2c1CCC2)N1c2ccccc2Sc2ccccc21 returned L major viab 80.8*, Insulin prom inh 29.4, HCT116 bCat-KO 83.2, PTEN del growth 82.6, Insulin prom up 1.4 and Autophagy mod inactive.
Screening Cc1nc2cc(-c3ccc(Cl)cc3)nn2c(C)c1CCC(=O)NC(C)c1ccc2c(c1)OCCO2 (centres undefined) returned L major viab 98.1*, Insulin prom inh 5.0, HCT116 bCat-KO 53.5, PTEN del growth 52.9, Insulin prom up -2.1 and Autophagy mod inactive.
For COC(=O)C1=C(N)c2c(F)cccc2C1(C#N)c1ccc(F)cc1 (centres undefined) the results were L major viab 50.6*, Insulin prom inh 50.0, HCT116 bCat-KO 85.2, PTEN del growth 78.1, Insulin prom up 0.91 and Autophagy mod inactive.
For COC(=O)C1=C(N)Oc2cc(C)n(Cc3cccnc3)c(=O)c2C1c1ccc(OC)c(OC)c1 (centres undefined) the results were L major viab 5.1, HCT116 bCat-KO 95.6, PTEN del growth 83.5 and Insulin prom up 0.03.
Screening CCNC(=O)N1CCCC(C(=O)c2ccc(OC)c(OC)c2)C1 (centres undefined) returned L major viab -5.0, Insulin prom up 0.48 and Autophagy mod inactive.
Screening O=C(CN1C(=O)CCC1=O)Nc1nc(-c2ccccn2)cs1 returned L major viab -0.4, HCT116 bCat-KO 98.0, PTEN del growth 107.0, Insulin prom up -0.38 and Autophagy mod inactive.
Screening CCC1CCCCN1CCNC(=O)C1CCN(S(=O)(=O)c2c(C)noc2C)CC1 (centres undefined) returned L major viab 76.9*, Insulin prom inh 18.6, HCT116 bCat-KO 98.5, PTEN del growth 105.2, Insulin prom up -1.17 and Autophagy mod inactive.
For Oc1ccccc1CNc1nc2ccccc2n1CCN1CCCCC1 the results were L major viab 24.1, Insulin prom inh 42.9, HCT116 bCat-KO 56.5, PTEN del growth 62.1, Insulin prom up 0.74 and Autophagy mod inactive.
`Cc1cc(C(=O)OCC(=O)c2ccc(Br)s2)no1` gave L major viab -1.4, Insulin prom inh 12.1, HCT116 bCat-KO 74.6, PTEN del growth 88.2, Insulin prom up 0.53 and Autophagy mod inactive.
Screening CS(=O)(=O)N1CCN(c2ccccc2NC(=O)Cc2ccccc2)CC1 returned L major viab 7.9, Insulin prom inh -72.4, HCT116 bCat-KO 93.1, PTEN del growth 94.1, Insulin prom up -0.52 and Autophagy mod inactive.
Screening O=C(Nc1ccc2nc(-c3ccccn3)[nH]c2c1)C1CCCCC1 returned L major viab 100.5*, Insulin prom inh 47.4, HCT116 bCat-KO 94.6, PTEN del growth 88.6, Insulin prom up 0.44 and Autophagy mod inactive.
`CN(c1cccc(NC(=O)CN(c2ccc(F)cc2)S(C)(=O)=O)c1)S(C)(=O)=O` gave L major viab 3.6, Insulin prom up 0.1 and Autophagy mod inactive.
`CCOC(=O)c1c(NC(C)=O)sc2c(OCC(O)CNC(C)(C)C)c(Br)ccc12` (centres undefined) gave L major viab 100.5*, Insulin prom up 1.39 and Autophagy mod active.
Screening O=S(=O)(c1ccc(OCC(O)CN2CCCCC2)cc1)N1CCOCC1 (centres undefined) returned L major viab 15.0, Insulin prom inh 28.6, HCT116 bCat-KO 93.3, PTEN del growth 94.2 and Autophagy mod inactive.
`O=c1[nH]c(=O)c2ncc(-c3ccc(Cl)cc3)nc2[nH]1` gave L major viab 80.0*, Insulin prom up 1.34 and Autophagy mod inactive.
For O=c1cc(O)nc(SCc2ccccc2)n1-c1ccc(Cl)cc1 the results were L major viab -6.0, Insulin prom up 1.02 and Autophagy mod inactive.
`CC(C)(C)c1ccc(C(=O)Nc2cccc([N+](=O)[O-])c2)cc1` gave L major viab 4.0, Insulin prom inh 72.4*, HCT116 bCat-KO 13.8, PTEN del growth 7.6, Insulin prom up -1.22 and Autophagy mod inactive.
For COC(=O)c1[nH]c2ccc(F)cc2c1NS(=O)(=O)c1ccc(OC)cc1OC the results were L major viab 97.0*, Insulin prom inh 45.5, HCT116 bCat-KO 77.7, PTEN del growth 82.4 and Autophagy mod inactive.
Screening COC(=O)c1ccccc1-c1ccc(C(c2c(C)[nH][nH]c2=O)c2c(C)[nH][nH]c2=O)o1 returned L major viab 100.2*, Insulin prom up 0.18 and Autophagy mod inactive.

Source: PubChem
